Data on 40 compounds can be found in PubChem BioAssay (NCI).

Molecules are shown by their SMILES. Where “and” joins values, the source holds several entries; their conditions need not be identical. Equal values may be shown once. Compounds without any hit were thinned out: in the full panel of roughly 83,000, 20% have a hit.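 Assay: single dose, 48 h. Readout: percent growth (0 = no net growth; negative = cell death). Active: <10.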 Calls of active or inactive are those of the source.

This assay has as its system MDA-MB-468 breast. Kind of assay: NCI-60 one-dose screen, 48 h (100 = growth as untreated, 0 = no growth, -100 = all killed). Particulars: 10 µM unless noted.
On to `CCC(=O)OCc1ccc(OC)cc1`, for which the growth was 87.3% (inactive). `CC(=O)N1N=C(c2cccc(Nc3ccncc3)c2)CC1c1ccccc1` (stereo not given): the growth was 79.8% (inactive). The figure for `C=C1C(=O)O[C@H]2[C@H]1CC/C(COC(=O)/C=C\C(=O)NCc1ccc(Cn3c(=O)sn(-c4ccc(OC)cc4)c3=O)cc1)=C\CC[C@@]1(C)O[C@@H]21` is -81.7% (active); for `C#C[C@]1(O)CC[C@H]2[C@@H]3CC=C4c5sc(Nc6cc(Cl)ccn6)nc5CC[C@]4(C)[C@H]3CC[C@@]21C` it is 28.6% (inactive); for `Cn1cc(-c2cc3ncnc(Nc4ccc(NC(=O)Nc5cc(C(C)(C)C)on5)cc4)c3s2)cn1` it is 31.7% (inactive). Under `CCN1C(=O)N(CC)C2C1NN=c1s/c(=C\c3ccc[nH]3)c(=O)n12` (stereo not given) stands 5.56% (active); under `Oc1ccccc1O`, 91.1% (inactive).

Regarding `CC[C@]1(O)C[C@@H]2CN(CCc3c([nH]c4ccccc34)[C@@](C(=O)OC)(c3cc4c(cc3OC)N(C)[C@H]3[C@@](O)(C(=O)OC)[C@H](OC(C)=O)[C@]5(CC)C=CCN6CC[C@]43[C@@H]65)C2)C1`, the growth is 19.8% (inactive). The figure for `CCN(CC)CCNC(Cc1ccccc1)c1ccc(OCc2ccccc2)cc1` (stereo not given) is 66.4% (inactive); for `CN1CCN(c2ccc(Nc3nc(NCCNS(=O)(=O)c4ccc(Cl)cc4)c4sccc4n3)cc2)CC1` it is 93% (inactive).

For the compound `C=CCSc1nnc(-c2ccc(C(C)(C)C)cc2)n1-c1cccc(C(F)(F)F)c1`, the growth is 21.5% (inactive). Take `CCCCCCCCCC1=NC(C)(C)CN1C(C)(C)CO`: the growth was 70.3% (inactive). For `CC(=O)NCc1cc(C)c(C)cc1C`, the growth was 93.4% (inactive). Under `COc1ccc(C(=O)c2sc3nc4c(c(C(F)(F)F)c3c2N)CN(C(C)=O)CC4)cc1OC` stands 83.7% (inactive); under `COc1ccc(/C(C#N)=C/c2nc3c(N4CCOCC4)nc(Cl)nc3n2C)cc1OC`, -20.9% (active). Consider `CCCCOC(=O)OCc1cc(=O)c(O)co1`, for which the growth was 97.5% (inactive). In the case of `CCOc1c(C#N)nnc2c(C#N)c(NC(=O)c3ccccc3)nn12`, the growth is 103% (inactive). The figure for `c1cc2ccc3cc2cc1CNCCOCCNCc1ccc2ccc(cc2c1)CNCCOCCNC3` is -68% (active); for `Cc1ccc(NCN2C(=O)c3ccccc3C2=O)c(C)n1` it is 98.5% (inactive). With `Cc1nc2cc(Nc3nc(N4CCOCC4)nc(N4CCN(C)CC4)n3)ccc2n1Cc1ccccc1`, the growth was 111% (inactive). Under `c1cncc(-c2cn3nc(-c4c[nH]c5ccccc45)sc3n2)c1` stands -9.26% (active); under `Cn1cc(-c2nonc2-c2c[nH]c3ccc(F)cc23)c2cc(Br)ccc21`, 58.7% (inactive). The figure for `C(#CCN1CCOCC1)CCCN1CCOCC1` is 93.6% (inactive) and 110% (inactive). Take `O=C(CNc1ccc2c(c1)C(=O)c1ccccc1C2=O)Nc1ccc2c(c1)C(=O)c1ccccc1C2=O`: the growth was -87.4% (active). The figure for `CC1C(/C=N/NC(N)=S)C(C#N)(C#N)C1(C#N)C#N` (stereo not given) is 113% (inactive); for `CSc1nnc2c(=O)n(C)c(=O)n(C)c2n1` it is 108% (inactive). The figure for `Cc1[nH]n(C(=O)c2ccncc2)c(=O)c1N=Nc1ccc(F)c(Cl)c1` is 110% (inactive); for `CCOC(=O)Nc1nc2ccc(SCC(C)C)cc2s1` it is 2.1% (active); for `CN(C)CCC(=O)c1c[nH]c2ccccc12` it is 106% (inactive). The figure for `COc1ccccc1-n1cc(C#N)c(N)c1C(=O)c1ccc(Cl)cc1` is 51.6% (inactive). Turning to `CN(C)CCN(Cc1ccccc1)c1ccc2ccccc2n1`, the growth is 92.6% (inactive). The figure for `C[C@@H]1C=C2C(=O)O[C@@H]3CC[C@H](C1)[C@]23O` is 11.4% (inactive); for `FC(F)(F)c1ccc(-c2cn3nc(-c4c[nH]c5ccc(Br)cc45)sc3n2)cc1` it is 103% (inactive); for `COC(=O)CCCNS(=O)(=O)c1cc(C(=O)Nc2ccc(NC(=O)c3cc(S(=O)(=O)NCCCC(=O)OC)c(O)c(O)c3O)cc2)c(O)c(O)c1O` it is 98.7% (inactive).

Take `COc1c(O)cc2oc3cc(O)c(CC=C(C)C)c(O)c3c(=O)c2c1CC=C(C)C`: the growth is 71.2% (inactive). Under `COc1cccc2c(=O)c3c(sc12)c(NCCCNCCO)nc1ccccc13` stands 71.3% (inactive); under `O=[N+]([O-])c1cccc(CN(Cc2cccc([N+](=O)[O-])c2O)c2ccccc2)c1O`, 108% (inactive). Under `CCN(CC)C(=S)SCCO` stands 94.6% (inactive); under `NC[C@@](O)(c1ccc(Cl)cc1)c1ccc(-c2cn[nH]c2)cc1`, -40.9% (active); under `CC(=O)Nc1nccs1`, 107% (inactive).
